Hits are enriched below; roughly 3.7% of the tested compounds scored in any of these assays.
Mtb betalactam = beta-lactam sensitization of Mtb H37Rv; 0.27% of 330,000 active; inhibition, % at 25 µM; M. tuberculosis H37Rv growth with meropenem, percent inhibition; AID 434955; call rule not given here;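 also: growth measured after seven days incubation then overnight dye step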
Mtb FBA inh = inhibits M. tuberculosis FBA enzyme. P9WQA3. purified M. tuberculosis FBA, fluorescence read-out. inhibition, % at 1 µM. 2.3% of 360,000 active. AID 588726; in the data active = inhibition above about 27%
Target sequence (P9WQA3 whole entry, looked up): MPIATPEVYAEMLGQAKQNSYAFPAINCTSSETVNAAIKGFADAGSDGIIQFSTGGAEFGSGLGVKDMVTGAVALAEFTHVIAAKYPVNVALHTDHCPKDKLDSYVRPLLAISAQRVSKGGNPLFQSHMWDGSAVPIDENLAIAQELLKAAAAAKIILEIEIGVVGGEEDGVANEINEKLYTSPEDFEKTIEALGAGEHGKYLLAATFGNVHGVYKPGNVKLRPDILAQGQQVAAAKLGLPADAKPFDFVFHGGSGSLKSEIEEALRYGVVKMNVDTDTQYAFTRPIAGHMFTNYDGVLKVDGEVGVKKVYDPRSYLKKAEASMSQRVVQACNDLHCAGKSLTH
FadD28 binding = inhibitors of Mycobacterium tuberculosis FadD28 bisubstrate binding. FadD28 bisubstrate probe binding, fluorescence polarization. inhibition, % at 12.5 µM. 0.22% of 360,000 active. AID 588549; in the data active = inhibition above about 8.5%, passing the limit was not always enough
Rv3671c protease = inhibits the M. tuberculosis serine protease Rv3671c | P9WHR9 | inhibition, % at 5.96 µM | 0.048% of 320,000 active | AID 2606; in the data active = inhibition above about 38%;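 also: extracellular domain of Rv3671c used as enzyme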
GDH-TPI inh = counter-screen for M. tuberculosis FBA inhibitors: GDH-TPI coupled enzymes; GDH-TPI coupled enzyme counterscreen, NADH absorbance; inhibition, % at 4.8 µM; 1.2% of 360,000 active; in the data active = inhibition above about 30%
UGM FP inh = inhibitors of M. tuberculosis UDP-galactopyranose mutase | 0.06% of 320,000 active | inhibition, % at 10 µM | purified UGM, fluorescence polarization probe displacement | AID 504406; in the data active = inhibition above about 10%, passing the limit was not always enough
Hits are given with their value; i = inactive; nt = no result shown; + = active, no number.

SMILES | Mtb betalactam | Mtb FBA inh | FadD28 binding | Rv3671c protease | GDH-TPI inh | UGM FP inh
N#Cc1ncc(N=Cc2ccc(N(CCCl)CCCl)cc2)s1 | nt | i | i | nt | 52 | nt
COCCCN1C(=O)C(CC(=O)NCC2CCCCC2)CC(C(=O)N(C(C)C)C(C)C)=C1C (stereo not drawn) | nt | i | i | nt | nt | nt
COC(=O)c1ccc2c(C)c(C(C)(C)O)[nH]c2c1 | i | + | i | i | i | i
NC(=O)Cn1cc(C=C2C(=O)NC(=O)NC2=O)c2ccccc21 | i | i | i | nt | i | 30
CCCOc1ccc(-c2cn3ccccc3n2)cc1[N+](=O)[O-] | i | i | i | i | i | i
COc1ccc(/C=C2\SC(=O)N(CC(=O)NCCCn3ccnc3)C2=O)cc1 | i | i | i | i | 43.2 | i
Cc1noc(C)c1NC(=O)N(C)C[C@H]1OCc2cn(nn2)CCCC(=O)N([C@@H](C)CO)C[C@@H]1C | nt | i | i | nt | i | nt
COc1cc(NC(=O)Nc2cccc(Cl)c2)c(C(=O)O)cc1OC | i | 146 | i | i | i | i
CC(C)Oc1cc(F)ccc1-c1cc(C(=O)NCCCn2ccnc2)[nH]n1 | nt | i | i | nt | i | nt
CCOc1ccc(/C=C/C(O)=C2/C(=O)N(C)C3(C)CC2c2ccccc2O3)cc1OC (stereo not drawn) | i | i | i | i | 39 | i
COc1ccc(C(=O)Nc2ccc(-c3ccc(C)o3)cc2)cc1S(=O)(=O)N1CCOCC1 | i | i | i | i | 37.9 | i
CCCC(=O)Nc1cc(-c2cn3cccnc3n2)ccc1OC | nt | i | i | i | i | i
N#CCOC(=O)/C=C/c1ccc2c(c1)OCO2 | nt | i | i | i | 38.4 | i
CCN1C(=O)/C(=C/c2ccc(N3CCCC3)cc2)NC1=S | i | i | i | i | i | i
CCNC(=O)/C(C#N)=C/c1c(N2CC(C)OC(C)C2)nc2ccccn2c1=O (stereo not drawn) | i | i | i | i | i | i
CC(C)(C)c1cc[n+](-c2[nH]c(=O)sc2/C=N/N=C(\[O-])c2cccnc2)cc1 | i | i | i | i | 32.5 | i
C(/C=C/c1ccco1)=N/N1CCN(c2ccccc2)CC1 | i | i | i | i | 47 | i
CCN(CC)c1ccc(/C=N/N(c2ccccc2)c2ccccc2)c(O)c1 | i | i | i | i | i | i
CCCCn1nnnc1NCc1ccc(N2CCCC2)cc1 | i | i | i | i | i | i
CC(C)=CCn1c2ccc(NC(=O)NCc3ccc(F)cc3)cc2c(=O)n1C | nt | 138 | i | nt | i | nt
Cc1ccc(S(=O)(=O)N2C[C@H]3C(=O)C[C@@H](c4ccccc4)N(S(=O)(=O)c4ccc(C)cc4)[C@H]3C[C@H]2c2cccc(C)c2)cc1 | nt | i | i | nt | nt | nt
COc1cc(/C=C2\S/C(=N/S(=O)(=O)Cc3ccccc3)NC2=O)c([N+](=O)[O-])cc1OC | i | i | i | i | 33 | i
O=C(Nc1cccc2ccccc12)N1CCCN(c2c(Cl)cncc2Cl)CC1 | nt | i | i | i | i | i
COC[C@H]1CCCN1[C@@H]1CS(=O)(=O)N[C@H]1COCc1ccccc1 | nt | i | i | nt | nt | nt
COc1ncnc2c1ncn2CCCNCC(C)c1ccccc1 (stereo not drawn) | nt | i | i | nt | i | nt
SMILES | Mtb betalactam | Mtb FBA inh | FadD28 binding | Rv3671c protease | GDH-TPI inh | UGM FP inh
Cc1cccc(C)c1NC(=O)C(c1ccccc1OC(F)(F)F)N1CCN(C/C=C/c2ccccc2)CC1 (stereo not drawn) | nt | i | i | nt | nt | nt
Cc1cc(/C=C2\C(=N)N3N=C(CC(=O)N4CCOCC4)SC3=NC2=O)c(C)n1-c1ccccc1 | i | i | i | i | 34 | i
COc1cccc(CN2CCC2(C)C(=O)Nc2cccc(Oc3ccccc3)c2)c1OC (stereo not drawn) | nt | i | i | nt | i | nt
COc1ccc(/C=C2\N=C(SC)NC2=O)cc1 | i | i | i | i | i | i
O=C(Nc1ccc(F)cc1)Nc1nnc(-c2ccncc2)s1 | i | i | i | i | 35.0 | i
CC(=O)c1ccc(-c2cccs2)s1 | i | + | i | i | i | i
CCCCN1C(=O)C(CC(=O)NCCN2CCOCC2)CC(C(=O)N(C)C)=C1C (stereo not drawn) | nt | i | i | nt | i | nt
O=C1CCCC/C1=C\Nc1ccc(S(=O)(=O)Nc2cnc3ccccc3n2)cc1 | i | i | i | i | 38 | i
COc1cc(C(=O)N/N=C/c2ccsc2C)cc(OC)c1OC | i | i | i | i | 37 | i
O=C1NC(=O)N(Cc2ccc(F)cc2)C(=O)/C1=C\c1ccc(N2CCCC2)cc1 | i | i | i | i | 33.2 | i
Cc1cc2c(C)nc(-c3ccccc3)nc2o1 | i | i | i | i | i | i
CCN1C(=O)C(CC(=O)Nc2ccc(OC)cc2)N(CCc2ccccc2)C1=S (stereo not drawn) | i | i | i | i | i | i
